Test results published in PubChem BioAssay AID687043 (Milwaukee Institute for Drug Discovery, 2013).
Among all 16,000 compounds or so, about 250 (1.6%) were called active.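 Rule for the calls: active = inhibition above the average over every tested compound plus 3 SD (cut at about 40% in these data); inactive = the rest.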 The entries come from a sample that favours actives as a whole.

system: Hepatitis C virus NS3 helicase; assay: HCV NS3 helicase inhibitors, primary screen, biochemical, fluorescence polarization, ChemBridge library (AID 687043); conditions: NS3h Cy5-dT15 DNA binding, at 100 µM, active compounds read high

Question: COc1ccc(C(=O)Nc2ccc(Br)cc2C)c(OC)c1 was tested. Which inhibition did it give?
Answer: 24.4% (inactive)

Question: With CCCC(=O)Nc1cccc(NC(=O)c2ccc(-c3ccc(Cl)cc3Cl)o2)c1 as the molecule, how does the inhibition read?
Answer: 8.9% (inactive)

Question: For CC(Oc1cccc(Cl)c1)C(=O)Nc1ccccc1C(=O)N1CCN(Cc2ccccc2)CC1 (stereo not given), which inhibition is on record?
Answer: 0.3% (inactive)

Question: For CC(C)Oc1ccc(/C=C(/NC(=O)c2ccccc2)C(=O)Nc2ccccc2)cc1, which inhibition is on record?
Answer: 14.7% (inactive)

Question: With CCN1C(=O)/C(=C\c2cn(CCOc3ccccc3)c3ccccc23)SC1=S as the molecule, how does the inhibition read?
Answer: 11.7% (inactive)

Question: COc1ccccc1N1CCN(S(=O)(=O)c2ccc(SC)cc2)CC1 was tested. Which inhibition did it give?
Answer: -1.6% (inactive)

Question: How did the inhibition turn out when Cc1ccc(S(=O)(=O)c2ccc(Sc3ccc(Cl)cc3)cc2)cc1 was run?
Answer: 15.4% (inactive)

Question: With COc1ccc(-c2nc3cc(NC(=O)C(C)C)ccc3o2)cc1OC as the molecule, how does the inhibition read?
Answer: -6.3% (inactive)

Question: With CCOC(=O)c1ccc(N2NC(=O)/C(=C/c3ccc(O)cc3)C2=O)cc1 as the molecule, how does the inhibition read?
Answer: 5.1% (inactive)

Question: How did the inhibition turn out when Cc1cccc(OCCOc2ccc(Cl)cc2/C=C2/SC(=S)N(C)C2=O)c1 was run?
Answer: 23.2% (inactive)

Question: For COc1cc(/C=C2/SC(=S)NC2=O)ccc1OCCOCCOc1ccc(C)cc1, which inhibition is on record?
Answer: 18.6% (inactive)

Question: O=C(CSc1ccccn1)N1c2ccccc2Sc2ccccc21 was tested. Which inhibition did it give?
Answer: 10.2% (inactive)

Question: How did the inhibition turn out when COc1ccc(Cl)cc1NC(=O)Cn1nc([N+](=O)[O-])cc1C was run?
Answer: 11.3% (inactive)

Question: For COc1ccc(C2(CNC(=O)c3ccc(F)cc3)CCCC2)cc1OC, which inhibition is on record?
Answer: 8.8% (inactive)

Question: CC(C)C(=O)Nc1ccc2c3c(cccc13)CC2 was tested. Which inhibition did it give?
Answer: 0.3% (inactive)

Question: Which inhibition does the source give for O=C(c1cnn2c(C(F)(F)F)cc(-c3cccs3)nc12)N1CCCc2ccccc21 here?
Answer: 14.1% (inactive)

Question: Which inhibition does the source give for CC(=O)Nc1c(C)cc(C2(c3cc(C)c(NC(C)=O)c(C)c3)CCCCC2)cc1C here?
Answer: 2.3% (inactive)

Question: For N#Cc1c(SCC(=O)c2ccc(Cl)cc2)nc2c(c1-c1ccco1)CCCC2, which inhibition is on record?
Answer: -2.3% (inactive)

Question: Which inhibition does the source give for COc1ccc(OC)c(N(CC(=O)Nc2cccc(Br)c2)S(C)(=O)=O)c1 here?
Answer: 9.1% (inactive)

Question: O=C(COc1ccc(Br)cc1)Nc1cccc(C(F)(F)F)c1 was tested. Which inhibition did it give?
Answer: 3.2% (inactive)

Question: O=C(COc1ccccc1)Nc1ccc(NC(=O)COc2ccccc2)cc1 was tested. Which inhibition did it give?
Answer: 2.2% (inactive)

Question: Which inhibition does the source give for Cc1ccc(/C=N\NC(=O)c2cccnc2)o1 here?
Answer: 1.6% (inactive)

Question: With COc1ccc(-c2noc(-c3ccc(Br)cc3)n2)cc1 as the molecule, how does the inhibition read?
Answer: 3.3% (inactive)

Question: CCOC(=O)c1ccc(NC(=O)c2ccccc2OC)cc1 was tested. Which inhibition did it give?
Answer: 17.7% (inactive)

Question: With CC(C)(C)C(=O)Nc1ccc(C(=O)Nc2ccc(O)cc2C(=O)O)cc1 as the molecule, how does the inhibition read?
Answer: -2.6% (inactive)

Question: Which inhibition does the source give for COc1ccccc1CNC(=O)C1CC(=O)N(c2ccc(F)cc2)C1 (stereo not given) here?
Answer: 1.7% (inactive)

Question: CCOC(=O)c1ccc(-c2ccc(/C=C(/C#N)C(=O)Nc3ccc4ccccc4c3)o2)cc1 was tested. Which inhibition did it give?
Answer: -1.8% (inactive)

Question: How did the inhibition turn out when COc1ccc(C2CC(=O)C3=C(C2)Nc2ccccc2NC3c2cccc(Cl)c2)cc1 (stereo not given) was run?
Answer: 9.2% (inactive)

Question: Which inhibition does the source give for O=C(Nc1ccc(Oc2ccccc2)cc1)c1ccco1 here?
Answer: 12% (inactive)

Question: Cc1ccc2c(C)[n+](C)ccn12 was tested. Which inhibition did it give?
Answer: 15.6% (inactive)
